From PubChem BioAssay (NCI)
About 79,000 compounds went through this panel and 15% of them were active in at least one assay; those are over-represented in the sample as a whole. The source made the active and inactive calls. No stated cut-off is given here; in the data, active means growth inhibition above about 70%; inactive means the rest.

Experiment: NCI Yeast Anticancer Drug Screen. Data for the mlh1 rad18 strain (AID 175)
Conditions: S. cerevisiae mlh1 rad18 strain growth inhibition; at 50.0 µM; hits give high values
Outline: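 Vehicle-treated cultures served as the reference for growth inhibition in a yeast strain carrying DNA damage repair alterations exposed to each compound.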

Row | Compound | growth inhibition
1 | CC(=O)C1SCC[S+]1C (stereo not drawn) | -10.8% (inactive)
2 | C=CS(=O)(=O)c1ccc(NC(=O)Nc2ccc(Cl)cc2)cc1 | 5.85% (inactive)
3 | Cc1ccc(C(=O)C2CC2c2ccccc2)cc1 (stereo not drawn) | -7% (inactive)
4 | O=C1NCC2Cc3ccccc3C(c3ccccc3)=C12 (stereo not drawn) | -4.25% (inactive)
5 | OCCOc1ccc(Cl)cc1Cl | 9.05% (inactive)
6 | Nn1c(=S)[nH]nc(/C=C/c2ccc3c(c2)OCO3)c1=O | 15.6% (inactive)
7 | CCCS(=O)(=O)CCC(=O)c1cccs1 | 5.95% (inactive)
8 | COC(=O)C(=C/c1ccc(OC)cc1)/C(C(=O)O)=C(/C)c1ccccc1 | -9.8% (inactive)
9 | O=C1CC(C2OCOC3COCOC32)CC(=O)N1 (stereo not drawn) | -1.65% (inactive)
10 | O=C(CCl)Nc1ccc(O)c2ccccc12 | 36.8% (inactive)
11 | CCN(CC)CCCNc1cc(O)cc2cccnc12 | -0.35% (inactive)
12 | CC12CC3CC(C)(C1)CC(N=[N+]=[N-])(C3)C2 | -29.5% (inactive)
13 | C=C1C(=O)O[C@H]2/C=C(/C)C3=CC(=O)[C@@](C)(C[C@@H](OC(=O)/C(C)=C\C)C12)O3 (stereo partly drawn) | 75.8% (active)
14 | CSC1(C)C(=O)Nc2cc(C(F)(F)F)ccc21 (stereo not drawn) | 3.4% (inactive)
15 | O=C1CC2C(=O)N(Cc3ccccc3)C(=O)C2C(=O)N1 (stereo not drawn) | 1.25% (inactive)
16 | COc1ccc(N2CCN(CC(O)COc3ccc(Cl)cc3)CC2)cc1 (stereo not drawn) | 28.5% (inactive)
17 | CC(C)=Cc1cc(C(=O)Nc2ccc(Cl)c(Cl)c2)nc(N)n1 | -32.1% (inactive)
18 | Cc1cc(C)c2c(=O)c3c(oc2c1)O[C@@](C)(CO)C[C@@H]3c1ccccc1 | 5.2% (inactive)
